According to PubChem BioAssay AID686978 (National Center for Advancing Translational Sciences (NCATS), 2013):
In all, about 420,000 compounds went through this assay and about 64,000 (15%) were called active. Roughly 27% stayed inconclusive and do not appear here. Not all results are given here. Where a call stands in place of a potency, no number is given. Unmarked numbers belong to inactive results. The call rests on the fitted dose curve; in most records, active means well fitted inhibition curve with a large enough effect; inconclusive means small, poorly fitted or top-dose-only effect; inactive means flat fitted curve, though single readings scatter.
Potency means the concentration at half of the fitted maximal effect.

Test: qHTS for Inhibitors of human tyrosyl-DNA phosphodiesterase 1 (TDP1): qHTS in cells in absence of CPT; further: nearly all actives have a fitted effect of over 55% in size
Details: DT40 Tdp1-/- hTDP1 cells, no CPT, ATP luminescence, 48 h; activity change, negative = growth inhibition: at 46.2 µM (top of the series)
How it was run: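 Luminescent ATP content (CellTiter-Glo) served as the growth readout. Knockout chicken DT40 cells expressing human TDP1 were exposed to compounds without camptothecin for a minimum 48 hr at 37 °C.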
In the case of `COc1ccc(CCNC(=O)c2ccc(-n3c(C)cc4c3CCCC4)cc2)cc1OC`, the Potency is reported as 18.4 µM (active). In the case of `CSCCC(NC(=O)c1ccccc1)C(=O)N1CCCCCCC1` (stereo not drawn), the Potency is reported as “inactive”. With `CCn1cc(C(=O)NCC2CCCO2)c(=O)c2cc(S(=O)(=O)N3CCCCC3)ccc21` (stereo not drawn) the Potency was “inactive”. For `Cc1cc2nc3n(c2cc1C)CC1CC(C(=O)NCCC(C)C)N(C)C31` (stereo not drawn), the Potency was “inactive”. In the case of `COc1ccc(NS(=O)(=O)c2ccc(NC(=O)c3ccc(N(C)S(C)(=O)=O)cc3)cc2)cc1`, the Potency is reported as 8.2 µM (active). In the case of `COc1ccc(CCNC(=O)CN2C(=O)COc3ccc(S(=O)(=O)N4CCCC4)cc32)cc1OC`, the Potency is reported as “inactive”. For `C#CCN(C[C@@H]1[C@@H](OC(=O)NC2CC2)[C@@H](OC(=O)NC2CC2)Cn2c(=O)ccc(=O)n21)S(=O)(=O)c1ccc(C)cc1`, the Potency was 14.6 µM (active). In the case of `COc1ccccc1CC1(C)C(=O)Nc2ccc(OC(F)(F)F)cc21` (stereo not drawn), the Potency is reported as “inactive”. In the case of `CNc1ccc(-c2nc(-c3ccco3)no2)cc1[N+](=O)[O-]`, the Potency is reported as “inactive”. With `O=C(O)CCCC(=O)Nc1ccc(Oc2cccc(C(F)(F)F)c2)nc1` the Potency was “inactive”. For `Cc1csc(-c2nc3ccccc3n2C)n1`, the Potency was 18.8 µM (active). With `O=C(CSc1nnc2n1CCCN2)c1ccccc1` the Potency was “inactive”. In the case of `OCC[C@H]1C[C@H](O)[C@@H](O)[C@]2(CCc3ccccc3O2)O1`, the Potency is reported as “inactive”. In the case of `CC(=O)N1N=C(c2ccncc2)OC1(Cc1ccccc1)Cc1ccccc1`, the Potency is reported as 8.2 µM (active). For `CCN(CC(=O)Nc1ccc(OC)cc1)C(=O)CSCc1ccc(C)cc1`, the Potency was “inactive”. In the case of `O=C(Cn1c(-c2cscn2)nc2ccccc21)Nc1ccc(Cl)cc1`, the Potency is reported as 20.6 µM (active). In the case of `Cc1ccc(NS(=O)(=O)c2ccc3c(c2)NC(=O)CO3)cc1`, the Potency is reported as “inactive”. With `Clc1ccc(-c2cc(COc3ccccc3)no2)cc1Cl` the Potency was “inactive”. For `COc1ccc(C2CC(=O)Nc3cc(C)c(C)cc32)c(OC)c1OC` (stereo not drawn), the Potency was 20.6 µM (active). In the case of `CCOc1ccc(Nc2nc(Cc3nnc(SCC(=O)NC4CCCC4)n3C)cs2)cc1`, the Potency is reported as “inactive”. With `CC1=C(C)CC(C(=O)NNC(=O)c2csc3c2CCC(C(C)(C)C)C3)C(C(=O)O)C1` (stereo not drawn) the Potency was “inactive”. For `CC1(C)CC(=O)C=C(c2ccccc2CO)C1=O`, the Potency was “inactive”. With `CN1CCN(c2ccc(NC(=O)c3cc(Cl)c4c(c3)OCCO4)cc2)CC1` the Potency was 29.1 µM (active). For `O=C(Cn1ncn2nc(-c3cccs3)cc2c1=O)NCc1cccc(Br)c1`, the Potency was “inactive”. With `COc1ccc(C(N)c2csc(NC(=O)Nc3cccc(C(F)(F)F)c3)n2)cc1` (stereo not drawn) the Potency was 13 µM (active). With `CC(C)Cc1nnc(NC(=O)CCC(=O)Nc2ccc3cn[nH]c3c2)s1` the Potency was “inactive”. With `COc1ccccc1CNS(=O)(=O)c1ccc2c(c1)NC(=O)CS2` the Potency was “inactive”. In the case of `C[C@@H]1NC(=O)[C@@]2(C)[C@@H](c3ccccc3)[C@H]3COc4ccccc4[C@@H]3N2C1=O`, the Potency is reported as “inactive”. In the case of `CC(=O)c1ccc(NC(=S)N(Cc2ccccc2)C(C)C2CC2)cc1` (stereo not drawn), the Potency is reported as “inactive”. In the case of `COc1cc(OC)nc(N/N=C(\c2ccccc2)c2ccncc2)n1`, the Potency is reported as “inactive”. In the case of `COCCCNC(=O)c1c(NC(=O)c2cc(=O)c3cc(C)c(C)cc3o2)sc2c1CCCC2`, the Potency is reported as “inactive”. For `Cc1ccc(C)c(OCCC(=O)OCC(=O)N2CCN(c3ccccc3)CC2)c1`, the Potency was “inactive”. In the case of `CC1CCN(S(=O)(=O)c2ccc3[nH]c(=O)ccc3c2)CC1`, the Potency is reported as “inactive”. In the case of `CN1CCc2ccccc2C1Cc1ccccc1NC(=O)c1sc2ccccc2c1Cl` (stereo not drawn), the Potency is reported as 6.51 µM (active). With `O=C(Nc1cccc2cccnc12)c1cccc(Cl)c1` the Potency was “inactive”. In the case of `CC(C(=O)O)N1C(=O)c2cccc3cccc1c23` (stereo not drawn), the Potency is reported as “inactive”. In the case of `Clc1ccc(CN2CCCCCC2)cc1Cl`, the Potency is reported as “inactive”. With `COc1ccc(N(CCC#N)S(=O)(=O)c2ccc(Cl)cc2)cc1` the Potency was “inactive”. In the case of `CNC(=O)CN1C(=O)NC(c2ccccc2)(c2ccccc2)C1=O`, the Potency is reported as “inactive”. With `CCOC(=O)/C(N=Nc1cc(C(=O)O)cc(C(=O)O)c1)=C(\O)CCl` the Potency was “inactive”. For `O=c1[nH]c(/C=C\c2cccc(C(F)(F)F)c2)nc(O)c1[N+](=O)[O-]`, the Potency was “inactive”. In the case of `CCCN(CC(=O)Nc1ccc(C(N)=O)cc1)CC(=O)Nc1ccccc1C`, the Potency is reported as “inactive”. With `O=C(O)CCCCCCCCCC[n+]1ccccc1` the Potency was “inactive”. For `Cc1cc(Br)ccc1NC(=O)Cn1cnc2sc(C)c(S(=O)(=O)N3CCN(C)CC3)c2c1=O`, the Potency was “inactive”. With `Cc1ccc(C(=O)NCCc2nnc(SCC(=O)Nc3cccc(C(=O)O)c3)n2C)cc1` the Potency was “inactive”. In the case of `CC1C(C)N(C(=O)CCl)c2ccccc2N1C(=O)CCl` (stereo not drawn), the Potency is reported as 0.58 µM (active). In the case of `CCC1CN(CCNC(=O)c2ccsc2)Cc2cc(OC)ccc2O1` (stereo not drawn), the Potency is reported as “inactive”. In the case of `Cc1ccccc1-c1nc2cc(NC(=O)c3cccc(OCCC(C)C)c3)ccc2o1`, the Potency is reported as 5.17 µM (active). For `CNC(=S)N1CCC(NC(=O)C(Cc2ccc(F)cc2)NC(C)=O)CC1` (stereo not drawn), the Potency was “inactive”. In the case of `COc1ccc(C(C)NC(=O)C2CCCC2)cc1` (stereo not drawn), the Potency is reported as “inactive”. For `CC1=C(C(=O)N2CCOCC2)CC(CC(=O)NCCCN(C)C)C(=O)N1Cc1ccc(C(C)(C)C)cc1` (stereo not drawn), the Potency was “inactive”. With `CCSc1nnc(-c2cc3c(s2)-c2ccccc2CC3)o1` the Potency was “inactive”. With `COc1ccc(CNC(=O)c2ccc(NS(=O)(=O)c3ccc4[nH]c(=O)[nH]c4c3)cc2)cc1OC` the Potency was “inactive”.
